Experiment [1] is described as follows: P. berghei load reduction in hepatocytes – cell-based, HepG2, luciferase luminescence, HepG2 viability, primary screen (AID 624349; in the data active = parasite load remaining mostly below about 12%, no sharp cut-off; inactive = mostly above about 10%;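 note: 100% = mean of DMSO negative control wells on the same plate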). The settings on record: P. berghei liver stage in HepG2, luciferase luminescence, concentration not given here; parasite load remaining: stronger effect = lower value; viability: measured here: HepG2 viability without parasites.
Experiment [2] in a line: Wnt pathway potentiators raising nuclear beta-catenin – imaging, WNT3A-conditioned medium, mouse C2C12, NPC library, primary screen (AID 1117326; in the data active = nuclear beta-catenin stimulation mostly above about 4.2%, no sharp cut-off; inactive = mostly below about 10%). Particulars: stronger effect = higher value.
A short description of experiment [3]: stimulators of insulin release from INS-1E, primary screen, cell-based, 5 mM glucose, NPC library (AID 1117329;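 active = compound raises insulin release from rat beta cells at 5 mM glucose, no numeric limit stated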). Particulars: rat INS-1E insulin secretion, at 10 µM, stronger effect = higher value.
A short description of experiment [4]: growth inhibition of GSK3B-pretreated HCT116 cells – cell-based, CellTiter-Glo, 0.2 to 20 µM (AID 1117336;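 active = compounds lowering colon cancer cell viability after pretreatment blocking the GSK3B kinase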). Particulars: HCT116 viability after GSK3B inhibitor, at 20 µM, stronger effect = higher value. (ATP-based viability assays read luminescence as a measure of living cells.)
Experiment [5] in a line: inhibition of endothelial tube formation, primary screen, imaging, VEGF stimulated, CD31 staining, tube area, NPC library (AID 1117340;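 active = compound that reduces growth-factor-driven endothelial tube area in a mixed cell culture, no cutoff stated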). The settings on record: VEGF-stimulated ADSC/ECFC co-culture, at 10 µM, stronger effect = higher value.
Experiment [6] can be described thus: GLP1 release stimulators, primary, NCI-H716, NPC library (AID 1117341;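 active = compound raises GLP1 secretion from the human gut endocrine cells, with no numeric limit stated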). The settings on record: NCI-H716 cells, at 10 µM, stronger effect = higher value.
The nature of experiment [7]: HCT116 colon cancer cell growth inhibition, primary screen, CellTiter-Glo luminescence, NPC library (AID 1117342;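 active = compounds that lower survival of HCT116 colon cancer cells in the luminescence readout, no numeric limit stated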). Particulars: at 20 µM (top of the series).
Experiment [8] in a line: reduced SW480 viability measured with CellTiter-Glo, NPC library, primary (AID 1117343;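 active = compounds that lower viability of the colon cancer cells in the luminescence readout, with no numeric limit stated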). Particulars: CellTiter-Glo luminescence; at 20 µM (top of the series) unless noted.
A short description of experiment [9]: NPC library primary testing for decreased DLD-1 cell viability via CellTiter-Glo (AID 1117346;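 active = compounds that lower survival of DLD-1 colon cancer cells in the luminescence readout, no cutoff given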). The settings on record: DLD-1 viability, CellTiter-Glo luminescence; at 20 µM (top of the series).
Experiment [10] is described as follows: viability loss with induced miR-34 in A549 – imaging, A549 dox-inducible miR-34, nuclei and caspase counts, primary screen (AID 1347080;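 active = compounds whose cell count with miR-34 switched on is under 0.7 times the count with it off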). Particulars: A549 miR-34 inducible, Hoechst nuclei count, 48 h.
Experiment [11] is described as follows: MELAS cybrid and Rieske KO viability enhancers – cell-based, MELAS cybrids, Rieske KO mouse fibroblasts, CellTiter-Glo, primary screen (AID 1508586).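 Note: z relative to plate mean and SD of compound and empty wells.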 Particulars: low glucose.
Experiment [12] is described as follows: galactose survival enhancers in mitochondrial complex I cybrids – cell-based, galactose medium, ATP luminescence, primary screen (AID 1645843;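 active = z-score of at least 1.8 in each of two replicates, scored against plate mean and spread of sample wells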;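 note: positive z means more ATP and so rescue of galactose-driven cybrid death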). The settings on record: complex I mutant cybrid cells, 72 h, stronger effect = higher value.
Experiment [13] in a line: compounds altering viability of human ES cells (AID 493140; call rule not given here;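 note: cells exposed to compounds for four days before counting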). The settings on record: human embryonic stem cell survival screen; stronger effect = higher value.
The target of experiment [14] is NAD(+) hydrolase SARM1 (Homo sapiens) (UniProt Q6SZW1). As to the kind of experiment: blocking NAD cleavage by SARM1 SAM-TIR – cell lysate, NAD-Glo luminescence (AID 1508614;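 active = compound whose remaining NAD level is above about 45 nM, limit read from the data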;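 note: higher remaining NAD means stronger inhibition of SARM1 NADase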). Particulars: SAM-TIR HEK293T lysate NADase, at 1 µM, stronger effect = higher value.
NAD(+) hydrolase SARM1 (Homo sapiens), sequence (Q6SZW1 whole entry, looked up): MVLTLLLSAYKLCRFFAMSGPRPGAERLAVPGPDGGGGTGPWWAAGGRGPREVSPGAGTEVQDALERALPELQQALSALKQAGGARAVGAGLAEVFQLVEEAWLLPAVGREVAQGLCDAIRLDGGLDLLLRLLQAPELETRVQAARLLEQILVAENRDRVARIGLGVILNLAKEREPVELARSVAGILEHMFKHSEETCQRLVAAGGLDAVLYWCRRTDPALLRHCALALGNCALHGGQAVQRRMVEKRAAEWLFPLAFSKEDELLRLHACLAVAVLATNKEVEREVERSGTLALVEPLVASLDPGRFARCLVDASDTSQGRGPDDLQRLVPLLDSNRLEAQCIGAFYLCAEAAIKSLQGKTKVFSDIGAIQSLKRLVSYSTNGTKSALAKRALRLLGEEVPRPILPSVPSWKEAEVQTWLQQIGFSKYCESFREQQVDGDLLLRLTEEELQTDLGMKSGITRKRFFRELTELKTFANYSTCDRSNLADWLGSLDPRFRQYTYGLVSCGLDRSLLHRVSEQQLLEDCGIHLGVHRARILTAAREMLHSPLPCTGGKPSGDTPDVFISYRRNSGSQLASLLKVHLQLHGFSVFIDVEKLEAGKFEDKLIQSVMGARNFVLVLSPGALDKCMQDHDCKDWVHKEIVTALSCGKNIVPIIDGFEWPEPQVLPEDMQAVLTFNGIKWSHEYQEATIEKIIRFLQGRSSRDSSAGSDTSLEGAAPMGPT
For experiment [15], the target named is ATP-dependent translocase ABCB1 (Homo sapiens) (UniProt P08183). Briefly: P-glycoprotein substrate transport blockade – cell-based (AID 377; in the data active = fluorescence slope change above about 50%). The settings on record: MDR1-expressing cells, fluorescent substrate accumulation slope; stronger effect = higher value; concentration not given here.
ATP-dependent translocase ABCB1 (Homo sapiens), sequence (P08183 whole entry, looked up, the tested form may be a part): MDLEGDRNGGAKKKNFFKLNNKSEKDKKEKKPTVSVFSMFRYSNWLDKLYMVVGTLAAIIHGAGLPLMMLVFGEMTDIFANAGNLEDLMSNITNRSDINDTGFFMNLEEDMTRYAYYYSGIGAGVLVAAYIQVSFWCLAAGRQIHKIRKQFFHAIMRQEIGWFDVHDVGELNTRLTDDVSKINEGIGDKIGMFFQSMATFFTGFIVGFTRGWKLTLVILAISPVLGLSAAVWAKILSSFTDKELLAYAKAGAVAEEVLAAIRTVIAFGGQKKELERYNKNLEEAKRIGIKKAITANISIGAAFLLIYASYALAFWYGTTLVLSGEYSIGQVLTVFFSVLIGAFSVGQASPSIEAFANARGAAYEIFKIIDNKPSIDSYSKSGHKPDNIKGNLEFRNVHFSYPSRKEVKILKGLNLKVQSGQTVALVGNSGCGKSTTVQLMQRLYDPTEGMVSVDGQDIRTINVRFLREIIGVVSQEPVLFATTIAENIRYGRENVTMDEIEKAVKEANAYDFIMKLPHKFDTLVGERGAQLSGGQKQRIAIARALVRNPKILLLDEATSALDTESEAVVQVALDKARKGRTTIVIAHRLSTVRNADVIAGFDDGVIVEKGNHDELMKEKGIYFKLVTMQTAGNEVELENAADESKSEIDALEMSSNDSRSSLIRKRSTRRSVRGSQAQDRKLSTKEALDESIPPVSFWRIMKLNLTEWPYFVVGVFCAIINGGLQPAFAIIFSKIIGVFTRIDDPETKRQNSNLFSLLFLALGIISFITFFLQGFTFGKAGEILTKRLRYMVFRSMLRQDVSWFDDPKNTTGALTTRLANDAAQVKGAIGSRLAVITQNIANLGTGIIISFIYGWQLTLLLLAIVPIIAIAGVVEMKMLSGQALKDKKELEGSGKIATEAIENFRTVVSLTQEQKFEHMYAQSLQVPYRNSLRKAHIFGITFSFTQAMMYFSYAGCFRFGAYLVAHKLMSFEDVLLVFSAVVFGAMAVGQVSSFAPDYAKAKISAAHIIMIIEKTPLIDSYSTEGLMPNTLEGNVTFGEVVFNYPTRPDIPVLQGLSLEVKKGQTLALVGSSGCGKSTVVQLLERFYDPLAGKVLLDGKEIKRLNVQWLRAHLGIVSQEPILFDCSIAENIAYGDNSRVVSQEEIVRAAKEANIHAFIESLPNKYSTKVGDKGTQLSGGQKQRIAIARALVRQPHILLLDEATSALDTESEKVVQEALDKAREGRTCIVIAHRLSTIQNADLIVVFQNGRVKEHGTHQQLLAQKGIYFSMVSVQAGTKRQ
For experiment [16], the target named is Mitogen-activated protein kinase 7 (Homo sapiens) (UniProt Q13164). As to the kind of experiment: Gal4-ERK5 driven luciferase induction – cell-based, HTS, primary screen (AID 1508626;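 active = luciferase signal above three times the same-plate solvent-only control wells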;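 note: luciferase driven by Gal4-ERK5 fusion binding five Gal4 sites before minimal TATA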). Particulars: HeLa Gal4-ERK5 transactivation, 18 h, at 5 µM, stronger effect = higher value.
Mitogen-activated protein kinase 7 (Homo sapiens), sequence (Q13164 whole entry, looked up, the tested form may be a part): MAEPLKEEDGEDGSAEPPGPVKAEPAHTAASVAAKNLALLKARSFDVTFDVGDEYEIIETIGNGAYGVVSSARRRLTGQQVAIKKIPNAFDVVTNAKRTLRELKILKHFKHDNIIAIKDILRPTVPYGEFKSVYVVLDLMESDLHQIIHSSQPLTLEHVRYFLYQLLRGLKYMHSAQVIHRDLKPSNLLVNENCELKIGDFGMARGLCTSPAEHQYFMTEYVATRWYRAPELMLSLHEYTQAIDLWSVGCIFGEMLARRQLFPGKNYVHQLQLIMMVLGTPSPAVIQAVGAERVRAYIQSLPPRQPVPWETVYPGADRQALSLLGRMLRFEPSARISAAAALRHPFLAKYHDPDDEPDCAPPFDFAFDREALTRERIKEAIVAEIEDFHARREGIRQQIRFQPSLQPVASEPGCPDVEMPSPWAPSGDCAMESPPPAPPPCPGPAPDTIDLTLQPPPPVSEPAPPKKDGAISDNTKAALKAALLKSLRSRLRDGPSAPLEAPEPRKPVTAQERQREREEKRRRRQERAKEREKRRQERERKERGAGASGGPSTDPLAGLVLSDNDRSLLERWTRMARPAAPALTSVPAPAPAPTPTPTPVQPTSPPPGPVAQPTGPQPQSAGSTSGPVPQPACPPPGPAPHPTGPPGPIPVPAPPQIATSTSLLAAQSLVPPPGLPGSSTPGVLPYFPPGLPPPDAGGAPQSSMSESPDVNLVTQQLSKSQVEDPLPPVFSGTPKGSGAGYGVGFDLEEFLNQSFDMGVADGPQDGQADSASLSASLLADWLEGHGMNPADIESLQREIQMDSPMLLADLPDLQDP
Setting [17] is: stronger effect = lower value, cell number ratio, induced over uninduced.
[18] abbreviates: measured here: relative caspase fold change +Dox/-Dox.
[19] abbreviates: measured here: total cells with miR-34 induction, stronger effect = lower value.
[20] abbreviates: measured here: total cells without miR-34 induction.
[21] abbreviates: MELAS cybrid survival, CellTiter-Glo 48 h, stronger effect = higher value.
Where [22] appears, read: Rieske KO mouse fibroblast survival, CellTiter-Glo 72 h.

Values joined by “and” are separate entries in the source; they are usually repeats but may differ in a detail not shown here. Equal values may be shown once. Records with an inconclusive call do not appear. Active and inactive are the calls of the source.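 Rule for the calls, unless noted: active = mean z-score across replicates of 1.96 or higher in either the MELAS or the Rieske mutant cell line; inactive = the rest.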

4 molecules from PubChem BioAssay can be followed below.

Take `O=C(O)Cc1sc(-c2ccccc2)nc1-c1ccc(Cl)cc1`: in experiment [1], the parasite load remaining is 43.2% (inactive). The viability in experiment [1] was determined as 106%. Moreover, the nuclear beta-catenin stimulation in [2] (at 10 µM) is -0.8% (inactive); in experiment [2] (stimulation, at 2 µM), -0.1%. In addition, the insulin secretion stimulation in experiment [3] was 3.3% (inactive). Further, the viability decrease in experiment [4] is 18.7% (inactive). For the same molecule, the tube area decrease in [5] was 11.7% (inactive). Also, the GLP1 secretion stimulation in experiment [6] is -0.5% (inactive). For the same molecule, the inhibition of viability in [7] was 43.2% (inactive). In addition, the viability decrease (inhibition) in experiment [8] was 32.4% (inactive); in experiment [9] it was 16.6% (inactive). Also, the fold change is 0.887 (inactive) in experiment [10] (setting [17]) and 0.944 in experiment [10] (setting [18]). Moreover, the cell count in experiment [10] (setting [19]) came out at 10000; in experiment [10] (setting [20]), 11300. The z-score in experiment [11] (setting [21]) was -0.576 (inactive) and -0.0336 (inactive); in [11] (setting [22]), -0.115 and 0.182; in experiment [12] it was 1.28 (inactive).
Take `CN(Cc1ccc(C(C)(C)C)cc1)Cc1cccc2ccccc12`: the parasite load remaining in experiment [1] was 43.3% (inactive). The viability in [1] was 140%. Besides, the nuclear beta-catenin stimulation in experiment [2] (at 10 µM) was -1.4% (inactive); in [2] (stimulation, at 2 µM), -0.7%. Also, in experiment [3], the insulin secretion stimulation was -1% (inactive). The viability decrease in experiment [4] was 37.6% (inactive). Besides, the tube area decrease in experiment [5] is 7.1% (inactive). In addition, the GLP1 secretion stimulation in experiment [6] was -4% (inactive). In experiment [7], the inhibition of viability was 50.7% (active). Moreover, the viability decrease (inhibition) in experiment [8] was 62.7% (active); in [9], 37.8% (inactive). Moreover, the fold change in experiment [10] (setting [17]) is 0.848 (inactive) and 0.895 (inactive); in experiment [10] (setting [18]), 0.76 and 0.344. The cell count in experiment [10] (setting [19]) is 7540 and 9920; in [10] (setting [20]) it was 8900 and 11100. Further, the z-score was -0.284 (inactive) and -0.0947 (inactive) and -0.415 (inactive) in [11] (setting [21]); -0.307 and 0.166 and -0.508 in experiment [11] (setting [22]); -1.71 (inactive) in experiment [12].
Regarding `CC(=O)OCC(=O)[C@@]1(OC(C)=O)[C@@H](C)C[C@H]2[C@@H]3C[C@H](F)C4=CC(=O)C=C[C@]4(C)[C@@]3(F)[C@@H](O)C[C@@]21C`, the survival in [13] is 6.42 (inactive). Further, the parasite load remaining in experiment [1] is 91.6% (inactive) and 91.1% (inactive). Moreover, the viability in experiment [1] is 118% and 76.3%. For the same molecule, the nuclear beta-catenin stimulation is 2.1% (inactive) in experiment [2] (at 10 µM) and 0.9% in experiment [2] (stimulation, at 2 µM). Moreover, the insulin secretion stimulation in [3] is 15.2% (inactive). For the same molecule, in [4], the viability decrease was 4% (inactive). Also, the tube area decrease in [5] was -8.8% (inactive). The GLP1 secretion stimulation in [6] is 1.7% (inactive). The inhibition of viability in [7] is 17.6% (inactive). Further, the viability decrease (inhibition) is 16.6% (inactive) in experiment [8] and 7.1% (inactive) in [9]. Besides, the fold change in [10] (setting [17]) was 0.811 (inactive); in experiment [10] (setting [18]), 1.36. For the same molecule, the cell count in experiment [10] (setting [19]) turned out to be 7160; in [10] (setting [20]), 8820. The values for the z-score in [11] (setting [21]) and in experiment [11] (setting [22]) were -0.532 (inactive) and -0.0519, respectively. For the same molecule, the remaining NAD in experiment [14] is 10 nM (inactive).
As for `Cc1ncc(C[n+]2csc(CCO)c2C)c(N)n1`, the fluorescence slope change in [15] is 80.3% (active). In addition, in experiment [13], the survival was 12.6 (inactive). Besides, the parasite load remaining in [1] was 161% (inactive) and 60.9% (inactive). Further, in experiment [1], the viability was 98.2% and 74.9%. Further, the nuclear beta-catenin stimulation in [2] (at 10 µM) was -1.9% (inactive); in experiment [2] (stimulation, at 2 µM), -0.8%. Further, the insulin secretion stimulation in experiment [3] is 3.8% (inactive). In addition, the viability decrease in experiment [4] was -12.9% (inactive). For the same molecule, in [5], the tube area decrease was -6.7% (inactive). Moreover, the GLP1 secretion stimulation in experiment [6] was -1.3% (inactive). Also, the inhibition of viability in [7] was 5% (inactive). Also, the viability decrease (inhibition) is 7.9% (inactive) in [8] and 1.8% (inactive) in experiment [9]. For the same molecule, the fold change is 0.836 (inactive) in experiment [10] (setting [17]) and 1.04 in experiment [10] (setting [18]). The cell count in experiment [10] (setting [19]) was determined as 8780; in experiment [10] (setting [20]), 10500. Moreover, the z-score in [11] (setting [21]) is 0.823 (inactive); in experiment [11] (setting [22]), 0.201. The remaining NAD in experiment [14] was 10 nM (inactive). Moreover, the luciferase signal in [16] was 44 AU (inactive).

Broadly, the viability is a read-out of living cells in per cent, often relative to untreated cells.
